Source: PubChem
Rows were chosen to be rich in hits. Some 3.3% of all compounds tested hit in one or more screens of this group.
FGF22 binding = binders of human FGF22 protein, primary screen, FGF22 synaptogenesis inhibitor project, biophysical, thermal shift, single point; Fibroblast growth factor 22 (Homo sapiens), Q9HCT0; recombinant FGF22 thermal shift, SYPRO orange fluorescence; percent of sucrose octasulfate shift, DMSO zero; activity (Tm shift, normalised), % at 9.99 µM; 340,000 tested, 1.5% active;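 active = mean Tm shift, scaled 0 neutral to 100 positive control, at about 1.3% or above, every replicate too, limit read from the data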
Casp6 inh = human caspase-6 inhibitors, primary screen, biochemical, VEID-R110 fluorescence, single point, set 2; purified caspase-6, Z-VEID-R110 cleavage fluorescence; inhibition, % at 12.5 µM; 350,000 tested, 0.53% active; AID 686996, 2013;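 active = mean inhibition across replicates at least about 35%, with every replicate also reaching that limit, limit read from the data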
INS-1E GSIS act = GLuc luminescence reporter in INS-1E cells, primary screen for activators of glucose-dependent secretion of insulin; activation, % at 16.6 µM; 370,000 tested, 0.61% active; AID 743287, 2014; INS-1E GLuc reporter insulin secretion, 2-3 h;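 active = lowest replicate activation of at least 40%, so every replicate reaches that level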
SIRT5 inh = SIRT5 desuccinylase inhibitors, primary screen, biochemical, fluorescence imaging, single point, set 5; Purified SirT5, succinyl-peptide AMC, trypsin-coupled fluorescence; 330,000 tested, 1.1% active; inhibition, % at 15 µM; NAD-dependent protein deacylase sirtuin-5, mitochondrial (Homo sapiens), Q9NXA8; AID 652115, 2013; in the data active = inhibition above about 15%
ERAP1 inh = human ERAP1 aminopeptidase inhibitors, primary screen, biochemical, single point, plate reader; Endoplasmic reticulum aminopeptidase 1 (Homo sapiens), Q9NZ08; recombinant ERAP1, Leu-AMC fluorescence, 60 min; inhibition, % at 10.7 µM; 340,000 tested, 0.15% active; AID 652197, 2013;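 active = mean replicate inhibition of at least 30%, or all replicates individually reaching that 30% level; inactive = mean below 30% and not every replicate reaching it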
A number is an active result; ! = not confirmed by another sample.

Results for C[C@@H]1CN([C@H](C)CO)C(=O)c2cc(-c3ccc(F)cc3)cnc2O[C@@H]1CN(C)C(=O)c1ccncc1 ?
INS-1E GSIS act: inactive

What do the screens show for `COc1ccccc1NS(=O)(=O)c1cccc(C(=O)N/N=C/c2c(C)nn(-c3ccccc3)c2N2CCCC2)c1`?
FGF22 binding: inactive; Casp6 inh: inactive; INS-1E GSIS act: 73; SIRT5 inh: inactive; ERAP1 inh: inactive

Results for CN1CCN(C2=C(Cl)C(=O)c3ccccc3C2=O)CC1 ?
FGF22 binding: inactive; Casp6 inh: 99; INS-1E GSIS act: inactive; SIRT5 inh: inactive; ERAP1 inh: inactive

How did CC(C)(C)NC(=O)CN(Cc1ccc2c(c1)OCO2)C(=O)CNS(=O)(=O)c1ccc(F)cc1 do in these assays?
FGF22 binding: inactive; INS-1E GSIS act: inactive; SIRT5 inh: inactive; ERAP1 inh: inactive

What do the screens show for `C[C@@H]1CCCCO[C@@H](CN(C)Cc2ccc(Cl)c(Cl)c2)[C@@H](C)CN([C@H](C)CO)C(=O)c2cc(NC(=O)c3ccncc3)ccc2O1`?
FGF22 binding: inactive; Casp6 inh: inactive; INS-1E GSIS act: inactive; SIRT5 inh: 15; ERAP1 inh: inactive

What do the screens show for `Cc1cccc(C(C(N)=O)c2ncc(C(F)(F)F)cc2Cl)c1` (stereo unspecified)?
FGF22 binding: 44; Casp6 inh: inactive; INS-1E GSIS act: inactive; SIRT5 inh: inactive; ERAP1 inh: inactive

How did COc1ccc(/C=N/OC(=O)Nc2ccccc2OC)cc1 do in these assays?
FGF22 binding: 42.9; Casp6 inh: inactive; INS-1E GSIS act: inactive; SIRT5 inh: inactive; ERAP1 inh: inactive

What do the screens show for `CCCn1c(=O)c2sccc2n2c(CCCC(=O)NCc3cccnc3)nnc12`?
FGF22 binding: inactive; Casp6 inh: inactive; INS-1E GSIS act: inactive; SIRT5 inh: inactive; ERAP1 inh: inactive

What do the screens show for `COc1ccc(NC(=O)Nc2ccc3c(c2)C(=O)N([C@H](C)CO)C[C@H](C)[C@@H](CN(C)C(=O)Cc2ccccc2)OCCCC[C@@H](C)O3)cc1`?
FGF22 binding: inactive; Casp6 inh: inactive; INS-1E GSIS act: inactive; SIRT5 inh: inactive; ERAP1 inh: inactive

How did O=C(C[C@@H]1CC[C@@H](NC(=O)c2ccccc2)[C@H](CO)O1)NCCc1ccncc1 do in these assays?
FGF22 binding: inactive; Casp6 inh: inactive; INS-1E GSIS act: inactive; SIRT5 inh: inactive; ERAP1 inh: inactive

How did CCC(C)(C)NC(=O)CN(C(=O)CNS(=O)(=O)c1ccc(F)cc1)c1ccc2c(c1)OCCO2 do in these assays?
FGF22 binding: inactive; Casp6 inh: 47; INS-1E GSIS act: inactive; SIRT5 inh: inactive; ERAP1 inh: inactive

How did O=C(CCn1cnc2ccccc21)N/N=C/c1ccccc1O do in these assays?
FGF22 binding: inactive; Casp6 inh: inactive; INS-1E GSIS act: inactive; SIRT5 inh: inactive; ERAP1 inh: inactive

What do the screens show for `C[C@H]1CN([C@@H](C)CO)C(=O)Cc2cc(NC(=O)c3ccncc3)ccc2O[C@@H]1CN(C)C(=O)Nc1cccc2ccccc12`?
FGF22 binding: inactive; Casp6 inh: inactive; INS-1E GSIS act: inactive; SIRT5 inh: inactive; ERAP1 inh: inactive

Results for CC(=O)Nc1ccc2c(c1)C(=O)N(C)[C@H]1CC[C@H](CC(=O)Nc3cn(C)nc3C)O[C@@H]1CO2 ?
FGF22 binding: inactive; INS-1E GSIS act: inactive

Results for CCCCn1c(N2CCCC2)nc2c1c(=O)[nH]c(=O)n2C ?
FGF22 binding: inactive; Casp6 inh: inactive; INS-1E GSIS act: 84; SIRT5 inh: inactive; ERAP1 inh: inactive

Results for C[C@@H]1CN([C@H](C)CO)C(=O)c2cc(NS(=O)(=O)c3cn(C)cn3)ccc2O[C@@H]1CN(C)Cc1ccc(Oc2ccccc2)cc1 ?
FGF22 binding: inactive; Casp6 inh: inactive; INS-1E GSIS act: inactive; SIRT5 inh: inactive; ERAP1 inh: inactive

How did Cc1ccc(C)c(NCC(=O)NNC(=S)Nc2ccccc2)c1 do in these assays?
FGF22 binding: inactive; Casp6 inh: inactive; INS-1E GSIS act: inactive; SIRT5 inh: 18; ERAP1 inh: inactive

Results for Nc1cccnc1S(=O)(=O)c1ccccc1 ?
FGF22 binding: inactive; Casp6 inh: inactive; INS-1E GSIS act: inactive; SIRT5 inh: inactive; ERAP1 inh: inactive

How did O=C(C[C@H]1CC[C@@H]2NC[C@H](O)COC[C@H]2O1)NCc1ccc2c(c1)OCO2 do in these assays?
FGF22 binding: inactive; Casp6 inh: inactive; INS-1E GSIS act: inactive; SIRT5 inh: inactive; ERAP1 inh: inactive

Results for CC(Oc1ccc2c3c(c(=O)oc2c1)CCCC3)C(=O)NCc1cccnc1 (stereo unspecified) ?
FGF22 binding: inactive; Casp6 inh: inactive; INS-1E GSIS act: 48; SIRT5 inh: inactive; ERAP1 inh: inactive

How did COc1ccc(/C=C2\N=C(C(C)(C)C)OC2=O)c(OC)c1 do in these assays?
FGF22 binding: inactive; Casp6 inh: inactive; INS-1E GSIS act: inactive; SIRT5 inh: inactive; ERAP1 inh: inactive

What do the screens show for `Oc1ccccc1C=NC(c1ccccc1)C(O)c1ccccc1` (stereo unspecified)?
INS-1E GSIS act: inactive

Results for Cc1noc(C)c1NC(=O)Nc1ccc2c(c1)CC(=O)N([C@@H](C)CO)C[C@@H](C)[C@H](CN(C)Cc1ccc(-c3ccccc3)cc1)O2 ?
FGF22 binding: inactive; Casp6 inh: inactive; INS-1E GSIS act: inactive; SIRT5 inh: inactive; ERAP1 inh: inactive

What do the screens show for `COc1ccc2c3c([nH]c2c1)[C@@H](CO)N(Cc1ccncc1)CC31CCN(Cc2ccc(-c3ccccn3)cc2)CC1`?
FGF22 binding: inactive; Casp6 inh: inactive; INS-1E GSIS act: inactive; SIRT5 inh: inactive; ERAP1 inh: inactive

What do the screens show for `Oc1ccc(Cl)cc1CNc1cccc2cccnc12`?
FGF22 binding: inactive; Casp6 inh: 84; INS-1E GSIS act: inactive; SIRT5 inh: inactive; ERAP1 inh: inactive

What do the screens show for `O=C1CC(NS(=O)(=O)c2cc(F)ccc2F)CN1c1cccc(F)c1` (stereo unspecified)?
FGF22 binding: inactive; Casp6 inh: 37; INS-1E GSIS act: inactive; SIRT5 inh: inactive; ERAP1 inh: inactive

How did CC1CCCCN1C(=O)COC(=O)Cc1c[nH]c2ccccc12 (stereo unspecified) do in these assays?
FGF22 binding: 43; Casp6 inh: inactive; ERAP1 inh: inactive

What do the screens show for `CCOc1ccccc1CNC(c1ccccc1)c1ccccc1`?
FGF22 binding: inactive; Casp6 inh: inactive; INS-1E GSIS act: 88; SIRT5 inh: inactive; ERAP1 inh: inactive

How did Cc1cc2c(cc1C)C(=O)CCC2 do in these assays?
FGF22 binding: inactive; Casp6 inh: inactive; SIRT5 inh: inactive; ERAP1 inh: inactive
